Values joined by “and” are separate entries in the source; they are usually repeats but may differ in a detail not shown here. Equal values may be shown once. Records with an inconclusive call do not appear. Where a call stands in place of a potency, no number is given. A structure can be active in one record and inactive in another. Active and inactive are the calls of the source. Unless noted, calls come from the whole dose curve; as a rule, active = well fitted curve in the direction sought with a large enough effect in the repeat runs; inconclusive = weak or mixed curves; inactive = no such curve, though single readings can be large; an effect the other way counts as inactive or inconclusive. Residues, ends and D or L forms follow the SMILES beside them.
Tests used:
[1] = qHTS assay to test for compound auto fluorescence at 535 nm (green) in HEK293 cells (AID 720680); details: green autofluorescence 485/535 nm; series mostly up to 91.3 µM
[2] = qHTS assay to test for compound auto fluorescence at 460 nm (blue) in HEK293 cell free culture (AID 720681); details: cell-free medium, autofluorescence 405/460 nm (blue); series mostly up to 91.3 µM
In short: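 Test compounds were pinned into cell-free culture medium (DMEM with 10% FBS) and fluorescence was read directly at Ex/Em 405/460 nm. Signals were expressed as fluorescence equivalents of triamterene, with DMSO vehicle as control.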

[3] = qHTS assay to test for compound auto fluorescence at 535 nm (green) in HEK293 cell free culture (AID 720682); details: cell-free medium, green autofluorescence 485/535 nm, stronger effect = higher value; series mostly up to 91.3 µM
In short: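 Read-out: 485/535 nm fluorescence intensity, calibrated against fluorescein. Medium only (DMEM + 10% FBS, no cells); test compound or DMSO vehicle added by pintool before plate reading.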

[4] = qHTS assay to test for compound auto fluorescence at 590 nm (red) in HEK293 cell free culture (AID 720683); details: cell-free medium autofluorescence, Ex540/Em590 red; series mostly up to 91.3 µM
In short: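 Tox21 10K library compounds were pinned into cell-free DMEM with 10% FBS and fluorescence was read at excitation 540 nm. Activity is expressed as Rose Bengal sodium equivalency.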

[5] = qHTS assay to test for compound auto fluorescence at 590 nm (red) in HepG2 cell free culture (AID 720684); details: cell-free medium autofluorescence, red 540/590 nm; series mostly up to 91.3 µM
In short: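 Ex 540 / Em 590 nm read of compound in cell-free MEM (10% FBS). Rose Bengal sodium reference.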

[6] = qHTS assay to test for compound auto fluorescence at 535 nm (green) in HepG2 cell free culture (AID 720686); details: Cell-free medium, green autofluorescence 485/535 nm; series mostly up to 91.3 µM
[7] = qHTS assay to test for compound auto fluorescence at 460 nm (blue) in HepG2 cells (AID 720687); details: autofluorescence 405/460 nm, 1 h; series mostly up to 91.3 µM
In short: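 Cells (2,000/well in MEM with 10% FBS) attached overnight at 37 C, then were exposed to compound or DMSO for 1 hr at 37 C, 5% CO2. Fluorescence read at Ex/Em 405/460 nm, expressed as triamterene-equivalent signal.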

[8] = qHTS assay for identifying genotoxic compounds that show differential cytotoxicity against isogenic chicken DT40 cell lines with known DNA damage response pathways - wild type cell line (AID 743012); details: DT40 wild type chicken cells viability, CellTiter-Glo, 40 h; series mostly up to 68.4 µM; note: nearly all actives have a fitted effect of over 60% in size
In short: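 CellTiter-Glo luminescence readout of viability in wild type DT40 cells after 40 h compound exposure at 37 C/5% CO2; 300 cells/well; reagent incubated 30 min at room temperature before reading.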

[9] = qHTS assay for identifying genotoxic compounds that show differential cytotoxicity against isogenic chicken DT40 cell lines with known DNA damage response pathways - Rev3 mutant cell line (AID 743014); details: chicken DT40 Rev3-/- viability, CellTiter-Glo, 40 h; series mostly up to 68.4 µM; note: nearly all actives have a fitted effect of over 55% in size; note: potency is the fitted concentration of half-maximal effect
[10] = qHTS assay for identifying genotoxic compounds that show differential cytotoxicity against isogenic chicken DT40 cell lines with known DNA damage response pathways - Rad54/Ku70 mutant cell line (AID 743015); details: DT40 Rad54/Ku70 mutant viability, CellTiter-Glo, 40 h; series mostly up to 66.8 µM; note: nearly all actives have a fitted effect of over 60% in size; note: potency is the fitted concentration of half-maximal effect
[11] = qHTS assay to identify small molecule antagonists of the androgen receptor (AR) signaling pathway - cell viability counter screen (AID 743033; note: nearly all actives have a fitted effect of over 45% in size); details: AR-bla HEK293 viability, CellTiter-Glo luminescence, 16 h; series mostly up to 58.5 µM
[12] = qHTS assay to identify small molecule antagonists of the androgen receptor (AR) signaling pathway using the MDA cell line - cell viability counter screen (AID 743041; note: nearly all actives have a fitted effect of over 45% in size); details: MDA-kb2 viability, CellTiter-Fluor, 16 h, cells co-treated with R1881 androgen agonist; series mostly up to 70.3 µM
In short: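 In this qHTS counter assay, fluorescence intensity after CellTiter-Fluor addition indicated viability of MDA-kb2 AR-luc cells given compounds and R1881 for 16 h at 37C.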

[13] = molecular target: Glucocorticoid receptor (Homo sapiens) (UniProt P04150); assay: qHTS assay to identify small molecule agonists of the glucocorticoid receptor (GR) signaling pathway (AID 720691; active = well fitted activation curve with a large enough effect in the signal ratio in the repeat runs, not every such curve was filed as active; the % refers to the signal ratio); details: GR-bla HeLa, beta-lactamase reporter ratio, 18 h; series mostly up to 62.4 µM
In short: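 HeLa GR-bla reporter line; cells pre-incubated 4 h, compound in DMSO 18 h at 37 C; LiveBLAzer B/G FRET substrate 2 h RT; fluorescence intensity read-out.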

[14] = molecular target: Glucocorticoid receptor (Homo sapiens) (UniProt P04150); assay: qHTS assay to identify small molecule antagonists of the glucocorticoid receptor (GR) signaling pathway (AID 720692; active = well fitted inhibition curve with a large enough effect in the signal ratio in the repeat runs, not every such curve was filed as active; the % refers to the signal ratio); details: GR-bla HeLa, beta-lactamase FRET ratio, dexamethasone-stimulated, 18 h; series mostly up to 58.5 µM
In short: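 Read-out: beta-lactamase FRET substrate fluorescence, 2 h at room temperature, in HeLa cells stably carrying a GRE-driven bla reporter. Compounds were co-incubated with 5 nM dexamethasone agonist (final) for 18 h at 37 C.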

[15] = qHTS assay to identify small molecule antagonists of the glucocorticoid receptor (GR) signaling pathway - cell viability counter screen (AID 720693); details: GR-bla HeLa viability, CellTiter-Glo luminescence, 18 h, with 5 nM dexamethasone present; series mostly up to 58.5 µM; note: nearly all actives have a fitted effect of over 55% in size
[16] = qHTS assay to test for compound auto fluorescence at 460 nm (blue) in HepG2 cell free culture (AID 720685); details: Cell-free culture medium, blue autofluorescence 405/460 nm; series mostly up to 91.3 µM
In short: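 Cell-free plates of MEM plus 10% FBS received 23 nL compound or DMSO vehicle; blue-channel (405/460 nm) intensity scored against triamterene as reference fluorophore.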

[17] = qHTS assay to identify small molecule antagonists of the thyroid receptor (TR) signaling pathway - cell viability counter screen (AID 743064); details: GH3.TRE-Luc viability, CellTiter-Fluor, 24 h; series mostly up to 70.3 µM; note: nearly all actives have a fitted effect of over 50% in size
In short: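 GH3.TRE-Luc rat pituitary cells carrying a TRE-luciferase reporter were treated with compound plus 1 nM T3 (final) for 23.5 h at 37 °C. Viability was then read in the same wells by CellTiter-Fluor fluorescence after a further 30 min.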

[18] = molecular target: Androgen receptor (Homo sapiens) (UniProt P10275); assay: qHTS assay to identify small molecule antagonists of the androgen receptor (AR) signaling pathway (AID 743035; active = well fitted inhibition curve with a large enough effect in the signal ratio in the repeat runs, not every such curve was filed as active; the % refers to the signal ratio); details: HEK293 AR-UAS-bla, R1881-stimulated, beta-lactamase FRET, 16 h; series mostly up to 58.5 µM
In short: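 AR-bla HEK293 reporter cells; 4 h settle at 37C/5% CO2; compound + R1881 agonist, 16 h at 37C; LiveBLAzer B/G FRET substrate 2 h RT; fluorescence intensity read. qHTS format.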

[19] = molecular target: Androgen receptor (Homo sapiens) (UniProt P10275); assay: qHTS assay to identify small molecule agonists of the androgen receptor (AR) signaling pathway using the MDA cell line (AID 743040; note: nearly all actives have a fitted effect of over 20% in size); details: MDA-kb2 AR-luc cells, MMTV luciferase, 16 h; series mostly up to 70.3 µM
In short: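 Cell-based luciferase reporter: MDA-kb2, MMTV promoter (AR + GR response elements). 16 h compound exposure at 37C; ONE-Glo, 30 min RT, luminescence.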

[20] = molecular target: Androgen receptor (Homo sapiens) (UniProt P10275); assay: qHTS assay to identify small molecule antagonists of the androgen receptor (AR) signaling pathway using the MDA cell line (AID 743042; note: nearly all actives have a fitted effect of over 55% in size); details: MDA-kb2 AR-luc, MMTV luciferase, R1881 antagonist, 16 h; series mostly up to 70.3 µM
In short: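 MDA-kb2 cells (human breast carcinoma, stably carrying an MMTV-luciferase reporter responsive to AR and GR) were plated at 3,000 cells/well and preincubated 5 hr at 37C, then given compound plus R1881 agonist for 16 h. ONE-Glo luminescence was read.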

Chain of Androgen receptor (Homo sapiens) (P10275 whole entry, looked up): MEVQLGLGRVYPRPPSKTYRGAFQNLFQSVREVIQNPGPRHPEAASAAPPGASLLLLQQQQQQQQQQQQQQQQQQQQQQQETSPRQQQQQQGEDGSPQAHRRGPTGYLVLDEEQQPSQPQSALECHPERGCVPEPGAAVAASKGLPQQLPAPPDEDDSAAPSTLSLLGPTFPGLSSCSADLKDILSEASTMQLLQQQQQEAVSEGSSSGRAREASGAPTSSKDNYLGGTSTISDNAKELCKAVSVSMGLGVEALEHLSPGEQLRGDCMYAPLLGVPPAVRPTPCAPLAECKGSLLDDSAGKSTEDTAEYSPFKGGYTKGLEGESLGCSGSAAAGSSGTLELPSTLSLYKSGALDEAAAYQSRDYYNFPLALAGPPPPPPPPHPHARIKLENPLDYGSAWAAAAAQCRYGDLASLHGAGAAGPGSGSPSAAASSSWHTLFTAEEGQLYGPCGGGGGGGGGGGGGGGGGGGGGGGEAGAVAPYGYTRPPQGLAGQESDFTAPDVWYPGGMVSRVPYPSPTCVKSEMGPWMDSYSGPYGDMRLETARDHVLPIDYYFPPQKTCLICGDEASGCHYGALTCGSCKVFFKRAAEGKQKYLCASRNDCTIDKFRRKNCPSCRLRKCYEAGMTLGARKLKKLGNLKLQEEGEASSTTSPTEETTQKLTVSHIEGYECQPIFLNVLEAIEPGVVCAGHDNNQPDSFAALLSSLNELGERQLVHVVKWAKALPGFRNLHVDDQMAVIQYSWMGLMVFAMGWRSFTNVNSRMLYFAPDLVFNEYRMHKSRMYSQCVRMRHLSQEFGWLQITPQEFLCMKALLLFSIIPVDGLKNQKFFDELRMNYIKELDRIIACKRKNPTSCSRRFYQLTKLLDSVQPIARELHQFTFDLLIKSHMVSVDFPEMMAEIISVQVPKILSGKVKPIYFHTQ
Chain of Glucocorticoid receptor (Homo sapiens) (P04150 whole entry, looked up): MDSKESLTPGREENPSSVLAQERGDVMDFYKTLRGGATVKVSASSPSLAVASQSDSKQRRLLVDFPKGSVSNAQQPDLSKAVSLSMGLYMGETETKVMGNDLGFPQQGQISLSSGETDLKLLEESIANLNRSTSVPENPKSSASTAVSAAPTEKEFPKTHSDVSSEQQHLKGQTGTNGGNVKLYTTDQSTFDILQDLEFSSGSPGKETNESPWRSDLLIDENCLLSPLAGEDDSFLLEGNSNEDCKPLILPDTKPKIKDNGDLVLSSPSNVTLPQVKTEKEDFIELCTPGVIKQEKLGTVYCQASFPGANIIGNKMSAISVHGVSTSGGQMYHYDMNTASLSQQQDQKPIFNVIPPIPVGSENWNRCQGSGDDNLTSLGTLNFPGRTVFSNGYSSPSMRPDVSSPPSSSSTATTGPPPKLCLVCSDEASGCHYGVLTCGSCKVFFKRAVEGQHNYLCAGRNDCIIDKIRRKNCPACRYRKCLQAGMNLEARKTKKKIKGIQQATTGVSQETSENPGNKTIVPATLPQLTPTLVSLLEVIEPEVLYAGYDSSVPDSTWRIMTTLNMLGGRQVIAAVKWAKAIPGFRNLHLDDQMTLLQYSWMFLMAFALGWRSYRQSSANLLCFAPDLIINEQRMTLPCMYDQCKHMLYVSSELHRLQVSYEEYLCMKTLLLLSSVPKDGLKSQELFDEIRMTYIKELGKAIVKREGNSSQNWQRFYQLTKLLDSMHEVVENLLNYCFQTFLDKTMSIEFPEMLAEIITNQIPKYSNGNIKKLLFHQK

SMILES | outcome [1] | outcome [2] | outcome [3] | outcome [4] | outcome [5] | outcome [6] | outcome [7] | Potency [8] | Potency [9] | Potency [10] | outcome [11] | Potency [12] | Potency [13] | outcome [14] | Potency [15] | outcome [16] | Potency [17] | outcome [18] | Potency [19] | outcome [20]
CNC[C@H](O)c1cccc(O)c1 | inactive | inactive | inactive | inactive | inactive | inactive | inactive | inactive | inactive | inactive | inactive | inactive |  |  |  |  |  |  |  | 
CCC1(c2ccccc2)C(=O)NCNC1=O | inactive | inactive | inactive | inactive | inactive | inactive | inactive |  |  |  | inactive | inactive | inactive | inactive | inactive |  |  |  |  | 
O=C(O)c1cccnc1 | inactive | inactive | inactive | inactive | inactive | inactive | inactive | inactive | inactive |  | inactive | inactive |  |  | inactive | inactive |  |  |  | 
CC(O)C(=O)O (stereo not drawn) | inactive | inactive | inactive | inactive | inactive | inactive | inactive | inactive | inactive |  | inactive | inactive |  |  |  | inactive |  |  |  | 
CC1(C)[C@@H]2CC[C@@]1(C)C(=O)C2 | inactive | inactive | inactive | inactive | inactive | inactive | inactive | inactive | 4.73 µM (active) and inactive |  | inactive | inactive | inactive | inactive |  | inactive | inactive |  |  | 
NC(=O)c1cnccn1 | inactive | inactive | inactive | inactive | inactive | inactive | inactive | inactive | inactive |  | inactive | inactive | inactive | inactive | inactive | inactive |  |  |  | 
Cc1cc(=O)n(-c2ccccc2)n1C | inactive | inactive | inactive | inactive | inactive | inactive | inactive | inactive | inactive |  | inactive | inactive |  |  | inactive |  | inactive | inactive | inactive | inactive
OC(Cn1cncn1)(Cn1cncn1)c1ccc(F)cc1F | inactive | inactive | inactive | inactive | inactive | inactive | inactive | inactive | inactive |  | inactive | inactive | inactive | inactive | inactive |  | inactive |  |  | 
Cc1ccccc1C(OCCN(C)C)c1ccccc1 (stereo not drawn) | inactive | inactive | inactive | inactive | inactive | inactive | inactive |  | inactive and 61.1 µM (active) and 54.5 µM (active) | inactive and 61.1 µM (active) and 68.6 µM (active) | inactive | inactive | inactive |  | inactive | inactive |  |  |  | 
O=S(=O)(O)c1ccc2cc(O)ccc2c1 | inactive | inactive | inactive | inactive | inactive | inactive | inactive | inactive | inactive |  | inactive | inactive | inactive | inactive |  |  |  |  |  | 
C[C@]12C=CC(=O)C=C1CC[C@@H]1[C@@H]2[C@@H](O)C[C@@]2(C)[C@H]1CC[C@]2(O)C(=O)CO | inactive | inactive | inactive | inactive | inactive | inactive | inactive | inactive | inactive |  | inactive | inactive |  |  |  |  |  |  |  | 
Nc1ccc(S(=O)(=O)c2ccc(N)cc2)cc1 | inactive | inactive | inactive | inactive | inactive | inactive | inactive | inactive | inactive |  | inactive | inactive |  |  | inactive |  |  |  |  | 
O=C(c1ccccc1)C(O)c1ccccc1 (stereo not drawn) | inactive | inactive | inactive | inactive | inactive | inactive | inactive | inactive | inactive |  | inactive | inactive | inactive | inactive |  |  | inactive |  |  | 
O=C(O)CCCCC(=O)O | inactive | inactive | inactive | inactive | inactive | inactive | inactive |  |  |  | inactive | inactive | inactive | inactive |  | inactive | inactive |  |  | 
C/C=C/c1ccc(OC)cc1 | inactive | inactive | inactive | inactive | inactive | inactive | inactive | inactive | inactive | inactive | inactive | inactive |  |  | inactive | inactive | inactive |  |  | 
CC(C)(Oc1ccc(C2CC2(Cl)Cl)cc1)C(=O)O (stereo not drawn) | inactive | inactive | inactive | inactive | inactive | inactive | inactive | inactive | inactive |  | inactive | inactive | inactive | inactive |  | inactive |  | inactive | inactive | inactive
Cn1cc[nH]c1=S | inactive | inactive | inactive | inactive | inactive | inactive | inactive | inactive | inactive |  | inactive | inactive |  |  |  | inactive | inactive |  |  | 
COC(=O)[C@H](Cc1ccccc1)NC(=O)[C@@H](N)CC(=O)O (H-Asp-Phe-OMe) | inactive | inactive | inactive |  | inactive | inactive | inactive | inactive | inactive | inactive | inactive | inactive | inactive | inactive | inactive | inactive | inactive |  |  | 
